Among the data in PubChem BioAssay are composite z-score, z-score and composite Z-score values, retold here.

Calls of active or inactive are those of the source.

The test system of test [1] is Human papillomavirus type 1a protein E7 (residues 44-93). The test is described as follows: HPV1a E7 fragment binders on microarrays, primary screen, biochemical, small-molecule microarray, residues 44-93, 635 nm fluorescence (AID 1108).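 Also: E7 fragment applied at 1 µg/mL in TBST for 1 h at 4 C; score combines spot fluorescence with its signal to noise ratio.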 The conditions noted are these: small-molecule microarray binding, fluorescence 635 nm; higher = more signal.
The nature of test [2]: modulators of HCV replicon luciferase signal, primary screen, HCV replication inhibitor project, Huh7 cells, luciferase reporter (AID 1109).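 Also: huh7 hepatoma cells harbouring a luciferase neomycin HCV replicon reporter; luciferase luminescence as measure of HCV replicon replication; test concentration not given here.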 The conditions noted are these: 48 h, higher = more signal. On the technique in general: Replicon systems follow genome replication, usually without infectious particles.
Test [3] addresses Left-right determination factor 2 (Homo sapiens) (UniProt O00292). The test is described as follows: LEFTY2 binders on small-molecule microarrays, primary screen, biochemical, small-molecule microarray, 635 nm fluorescence scan (AID 1110). Conditions: LEFTY2 binding, higher = more signal.
Test [4] addresses Calmodulin-1 (Homo sapiens) (UniProt P0DP23). The test is described as follows: CALM1 binders on microarrays, EGTA buffer, profiling panel, biochemical, small-molecule microarray, Cy5-labelled CALM1 (AID 1111).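 Also: labelled calmodulin applied in Tris saline Tween buffer holding calcium plus EGTA and DTT.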 Conditions: Cy5-CALM1 binding fluorescence, higher = more signal.
Test [5] has the same target. The test is described as follows: calcium-bound CALM1 binders on microarrays, profiling panel, artefact control for SMM control-protein annotation, biochemical, small-molecule microarray, Cy5-labelled CALM1, plus calcium (AID 1112).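 Also: score merges spot fluorescence with signal to noise from triplicate slides.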 The conditions noted are these: Cy5-CALM1 binding fluorescence, higher = more signal.
A short description of test [6]: small-molecule microarray binders of probe aWnt5a, primary screen, biochemical, biotinylated probe, 635/667 nm fluorescence (AID 1113).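 Also: score merges 667 nm fluorescence intensity with signal-to-noise per printed feature.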 The conditions noted are these: higher = more signal.
A short description of test [7]: small-molecule microarray binders of probe aShh, primary screen, biochemical, biotinylated probe, 635/667 nm fluorescence (AID 1114).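 Also: probe is biotin-labelled aShh protein from a stem cell growth factor screen; measures binding of labelled protein to compounds printed on the slide; score merges feature fluorescence at 667 nm with signal-to-noise.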 Conditions: higher = more signal.
Test [8] in a line: small-molecule microarray binders of probe aNog, primary screen, biochemical, biotinylated probe, 635/667 nm fluorescence (AID 1115).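 Also: probe is biotinylated aNog protein used at 0.15 µg/mL for 1 h at 4 C; z-score combines 667 nm fluorescence of each spot with its signal to noise.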 The conditions noted are these: higher = more signal.
For test [9], the target named is Torsin-1A-interacting protein 1 (Homo sapiens) (UniProt Q5JTV8). The test is described as follows: LAP1 binders from COS7 cell lysate, primary screen, small-molecule microarray, 635/667 nm fluorescence (AID 1116). The conditions noted are these: COS7-hLAP1 lysate binding, 635 nm fluorescence, higher = more signal.
Torsin-1A-interacting protein 1 (Homo sapiens), sequence (Q5JTV8 whole entry, looked up): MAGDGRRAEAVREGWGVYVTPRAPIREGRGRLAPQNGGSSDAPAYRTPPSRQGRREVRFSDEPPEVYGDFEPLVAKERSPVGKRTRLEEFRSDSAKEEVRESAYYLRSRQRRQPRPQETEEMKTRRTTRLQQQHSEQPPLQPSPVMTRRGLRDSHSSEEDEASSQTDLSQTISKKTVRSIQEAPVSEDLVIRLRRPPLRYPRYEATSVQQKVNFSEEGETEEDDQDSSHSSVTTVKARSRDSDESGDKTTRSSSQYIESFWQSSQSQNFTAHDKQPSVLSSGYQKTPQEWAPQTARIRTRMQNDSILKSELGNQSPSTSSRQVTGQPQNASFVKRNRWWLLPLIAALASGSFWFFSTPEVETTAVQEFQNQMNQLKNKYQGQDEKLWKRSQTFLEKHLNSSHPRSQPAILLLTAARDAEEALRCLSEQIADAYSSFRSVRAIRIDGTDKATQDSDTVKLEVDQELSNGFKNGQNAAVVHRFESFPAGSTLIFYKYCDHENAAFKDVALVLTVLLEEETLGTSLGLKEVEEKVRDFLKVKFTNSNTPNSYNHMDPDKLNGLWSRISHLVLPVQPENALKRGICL
Test [10] addresses Alpha-bungarotoxin (Bungarus multicinctus) (UniProt P60615). The test is described as follows: alpha-bungarotoxin binders on microarray, profiling panel, artefact control for SMM control protein annotation, biochemical, small-molecule microarray, Alexa647 label, 635/667 nm fluorescence (AID 1117). Conditions: alpha-BTX-A647 binding fluorescence, higher = more signal.
In another test the target is Albumin (Bos taurus) (UniProt P02769). The test is described as follows: bovine serum albumin binders on microarray, profiling panel, artefact control for SMM control protein annotation, biochemical, small-molecule microarray, Alexa647 label, 635/667 nm fluorescence (AID 1118).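 Also: score merges 667 nm emission intensity and signal-to-noise per printed compound spot.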 The conditions noted are these: BSA-A647 binding, fluorescence 635 nm, higher = more signal.
Albumin (Bos taurus), sequence (P02769 whole entry, looked up): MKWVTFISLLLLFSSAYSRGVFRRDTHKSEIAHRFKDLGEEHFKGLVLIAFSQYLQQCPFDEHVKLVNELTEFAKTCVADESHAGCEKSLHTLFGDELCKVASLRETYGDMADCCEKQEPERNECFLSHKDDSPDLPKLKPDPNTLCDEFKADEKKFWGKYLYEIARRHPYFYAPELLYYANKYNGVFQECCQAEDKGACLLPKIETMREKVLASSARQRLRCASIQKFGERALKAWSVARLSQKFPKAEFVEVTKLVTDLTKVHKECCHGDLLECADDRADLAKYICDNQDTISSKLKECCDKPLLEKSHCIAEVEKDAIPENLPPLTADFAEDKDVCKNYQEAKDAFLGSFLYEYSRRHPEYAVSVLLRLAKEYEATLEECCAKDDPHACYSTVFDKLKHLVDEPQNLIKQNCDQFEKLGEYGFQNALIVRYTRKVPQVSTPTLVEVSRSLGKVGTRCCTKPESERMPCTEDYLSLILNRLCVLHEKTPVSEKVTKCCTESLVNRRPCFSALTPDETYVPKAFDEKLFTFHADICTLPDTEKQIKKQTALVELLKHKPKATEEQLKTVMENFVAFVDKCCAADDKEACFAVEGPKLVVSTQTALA

Test [11] can be described thus: small-molecule microarray binders of probe aXIP, primary screen, biochemical, NeuroSMM set, 635/667 nm fluorescence (AID 1119).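 Also: probe is the protein aXip251-270 applied at 1 µg/mL to compound-printed slides; binding of probe to printed compounds measured as 667 nm fluorescence plus signal to noise.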 The conditions noted are these: higher = more signal, called active from +8 up or from −8 down.
Test [12] can be described thus: small-molecule binders of probe aNOTCH3, primary screen, biochemical, small-molecule microarray, 635/667 nm fluorescence (AID 1120).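 Also: probe is a biotin-tagged antibody raised against NOTCH3 rather than NOTCH3 protein; score merges spot fluorescence near 667 nm with spot signal to noise.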 Conditions: higher = more signal.
Test [13] is described as follows: small-molecule binders of probe aNOTCH2, primary screen, biochemical, small-molecule microarray, 635/667 nm fluorescence (AID 1121).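 Also: score merges feature fluorescence read at 667 nm with its signal to noise.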 Conditions: higher = more signal.
Test [14] has as its target Carbonic anhydrase 2 (Homo sapiens) (UniProt P00918). The test is described as follows: CAII small-molecule binders, profiling panel, biochemical, small-molecule microarray, Alexa647-labelled CAII (AID 1122). Conditions: CAII-A647 binding fluorescence, higher = more signal.
Test [15] can be described thus: COS7 lysate on small-molecule microarray, probe aHis, 635 nm (AID 1123).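 Also: z-score combines 667nm fluorescence intensity with signal-to-noise per printed compound spot.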 The conditions noted are these: COS7 cell lysate, fluorescence, higher = more signal.
Test [16] in a line: compound binding in COS7 lysate, probe aLAP1, primary screen, cell lysate, small-molecule microarray (AID 1124).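 Also: lysate comes from COS7 cells expressing LAP1 and is applied at 0.3 µg/mL; score merges spot fluorescence near 667 nm with signal-to-noise over triplicate slides.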 Conditions: probe aLAP1, fluorescence, higher = more signal.
The test system of another test is Sam68 (KHDRBS1). The test is described as follows: Sam68 small-molecule binders, primary screen, biochemical, small-molecule microarray, 635 nm fluorescence (AID 1125).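 Also: score merges 667 nm channel intensity with signal to noise over triplicate slides.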 The conditions noted are these: small-molecule microarray binding, higher = more signal.
In test [17] the test system is Chordin-like protein 2 (CHRDL2). The test is described as follows: CHRDL2 small-molecule binders, primary screen, biochemical, small-molecule microarray, 635 nm fluorescence (AID 1126).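 Also: printed compound slides probed with Chrdl2 protein at 4 µg/mL for 1 h at 4 C; score merges 667 nm emission intensity with signal to noise over three replicate slides.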 The conditions noted are these: small-molecule microarray binding, fluorescence 635 nm; higher = more signal.
The target of test [18] is Concanavalin-A (Canavalia ensiformis) (UniProt P02866). The test is described as follows: ConA small-molecule binders, primary screen, artefact control for SMM control protein annotation, biochemical, small-molecule microarray, Alexa647 label, 635 nm (AID 1127).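 Also: z combines 667 nm emission intensity with signal-to-noise across three replicate slides.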 The conditions noted are these: ConA-A647 binding fluorescence, higher = more signal.
Concanavalin-A (Canavalia ensiformis), sequence (P02866 whole entry, looked up): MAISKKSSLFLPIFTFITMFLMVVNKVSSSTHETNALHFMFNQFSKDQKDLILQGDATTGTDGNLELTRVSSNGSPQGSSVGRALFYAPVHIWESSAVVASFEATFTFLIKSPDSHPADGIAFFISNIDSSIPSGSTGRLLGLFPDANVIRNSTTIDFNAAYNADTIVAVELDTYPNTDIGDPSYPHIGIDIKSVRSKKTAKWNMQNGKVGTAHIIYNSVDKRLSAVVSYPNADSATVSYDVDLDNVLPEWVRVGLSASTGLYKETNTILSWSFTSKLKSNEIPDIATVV

Left-right determination factor 2 (Homo sapiens), sequence (O00292 whole entry, looked up): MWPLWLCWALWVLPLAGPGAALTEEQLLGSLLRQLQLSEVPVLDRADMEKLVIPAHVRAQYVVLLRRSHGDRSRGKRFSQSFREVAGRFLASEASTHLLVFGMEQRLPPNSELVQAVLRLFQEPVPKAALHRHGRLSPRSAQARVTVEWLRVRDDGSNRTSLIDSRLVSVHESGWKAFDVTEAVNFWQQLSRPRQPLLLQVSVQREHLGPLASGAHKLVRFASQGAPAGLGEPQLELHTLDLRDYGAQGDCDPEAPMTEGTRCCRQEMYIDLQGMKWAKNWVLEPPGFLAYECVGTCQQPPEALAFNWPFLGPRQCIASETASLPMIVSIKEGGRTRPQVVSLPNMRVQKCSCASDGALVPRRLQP
Alpha-bungarotoxin (Bungarus multicinctus), sequence (P60615 whole entry, looked up): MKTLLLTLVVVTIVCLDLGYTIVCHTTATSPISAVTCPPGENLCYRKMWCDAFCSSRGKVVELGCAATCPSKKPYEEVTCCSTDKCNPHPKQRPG

For `O=C1c2ccccc2[C@](Cc2ccccc2I)(C(=O)O)[C@H](c2ccc(CO)cc2)N1Cc1ccccc1C(F)(F)F`, the composite z-score in test [1] is 1.46; in [3] it was -0.422; in test [4], 1.08; in test [5], -0.604; in test [6] it was -0.0006; in test [7], -0.0382. Moreover, the composite z-score was 0.689 in test [8]; -0.0086 in test [9]; 1.58 in test [10]; 0.449 with Albumin (Bos taurus); -0.0647 in test [12]; -0.106 in test [13]. In addition, the composite z-score in [14] was 0.583; in test [15], 1.91; in test [16], 1.77; with Sam68 (KHDRBS1) it was 0.431; in [17], -0.697; in test [18], 0.918. The molecule also gave a z-score in test [2] of -0.702. The composite Z-score in test [11] was -0.249 (inactive).

On to `C=CCC(OC(C)=O)[C@@H]1[C@@H](N(Cc2ccc(-c3ccccc3)cc2)C(=O)c2ccc(C)cc2)c2cc(OCCCO)ccc2N1C(=O)Cc1ccc(OC)cc1` (stereo not given in full), for which the composite z-score in test [1] is 0.422; in test [3], 0.0181; in test [4], -0.0181; in test [5], -0.164; in test [6] it was 0.0115; in [7], -0.273. In addition, the composite z-score in [8] was -0.0579; in [9], 0.0982; in test [10] it was 1.73; with Albumin (Bos taurus), -0.0547; in test [12] it was -0.0208; in test [13] it was -0.0131. Moreover, the composite z-score in test [14] was -0.249; in [15], 0.0567; in test [16], 0.179; with Sam68 (KHDRBS1), -0.248; in [17], -0.0845; in test [18], 0.733. Besides, the z-score in [2] is -0.75. For the same molecule, the composite Z-score in test [11] is 0.39 (inactive).

In the case of `C[C@H]1C2[C@H](Cc3ccccc3)NC(=O)[C@]23C(=O)N[C@H](Cc2ccccc2)C(=O)N[C@H](Cc2ccccc2)C(=O)NC/C=C/CCC/C=C/C3[C@@H]2O[C@]12C` (stereo not given in full), the composite z-score in test [1] is 1.39; in test [3], -0.0974; in test [4], -0.343; in [5], -1.28; in test [6] it was -0.124; in [7] it was -0.123. Besides, the composite z-score is -0.0662 in test [8]; -0.564 in [9]; 0.617 in test [10]; 0.63 with Albumin (Bos taurus); -0.246 in [12]; -0.115 in [13]. Moreover, the composite z-score in [14] amounted to 0.312; in test [15], 1.25; in [16] it was 0.338; with Sam68 (KHDRBS1) it was 0.179; in test [17] it was 0.8; in test [18], 0.472. Also, the z-score in test [2] is 0.554. In addition, the composite Z-score in test [11] is 0.312 (inactive).

Turning to `C=C(COC)C(=O)CC[C@@H](OC(=O)c1ccccc1-c1ccccc1C(=O)O)c1ccc(CO)o1`, the composite z-score in [1] was 0.512; in [3] it was 1.01; in [4] it was 1.63; in [5] it was 0.417; in test [6] it was -0.256; in [7], -0.34. The composite z-score in test [8] was -0.251; in [9] it was 0.709; in test [10], 0.206; with Albumin (Bos taurus), -0.651; in test [12], -0.154; in test [13] it was -0.0817. Also, the composite z-score stood at 0.309 in test [14]; 1.77 in test [15]; 0.447 in [16]; 0.504 with Sam68 (KHDRBS1); 1.24 in test [17]; 0.865 in [18]. This molecule had a z-score in [2] of -4.48. Besides, the composite Z-score in test [11] was 0.082 (inactive).

Take `COc1ccccc1CN1C(=O)c2ccccc2[C@](Cc2ccccc2I)(C(=O)NCc2ccccc2)[C@@H]1c1ccc(CO)cc1`: the composite z-score in test [1] is 0.0977; in test [3], -0.703; in [4] it was 0.0656; in [5], 0.556; in test [6], 0.037; in [7], -0.264. The composite z-score in test [8] is -0.268; in test [9] it was -0.0999; in test [10], 1.05; in the test with Albumin (Bos taurus), 0.717; in [12], -0.0682; in test [13], -0.0211. In addition, the composite z-score in test [14] was 0.345; in [15] it was 1.77; in [16], 0.729; in the test with Sam68 (KHDRBS1), 0.505; in [17] it was -0.748; in test [18] it was -0.0126. For the same molecule, in test [2], the z-score is -0.641. Further, the composite Z-score in [11] was 0.265 (inactive).

Consider `CO[C@H]1O[C@H](CO)[C@@H](OC(=O)Nc2ccc(C(F)(F)F)cc2)[C@H](OC(=O)Nc2ccccc2)[C@@H]1OC(=O)Nc1ccccc1`, for which the composite z-score in [1] was 1.34; in test [3], 0.003; in [4], 1.08; in test [5], -0.778; in [6] it was 0.0887; in [7], -0.102. Further, the composite z-score is -0.305 in test [8]; 1.01 in [9]; 0.462 in [10]; 0.533 with Albumin (Bos taurus); 0.217 in test [12]; 0.0405 in test [13]. For the same molecule, the composite z-score was 0.527 in [14]; 2.31 in [15]; -0.0098 in [16]; 1.29 with Sam68 (KHDRBS1); -0.28 in [17]; 1.16 in [18]. The z-score in [2] stood at 0.0041. The composite Z-score in [11] was 0.291 (inactive).

As for `O=C1C2C=CC(C(O)c3ccc(Br)cc3)N(n3cnnc3)C2C(=O)N1Cc1ccccc1` (stereo not given), the composite z-score in test [1] was 1.34; in test [3] it was 0.329; in test [4] it was -0.0714; in test [5], 0.182; in test [6], -0.0236; in [7], -0.0827. The composite z-score was 0.205 in [8]; 0.465 in test [9]; 0.942 in test [10]; 0.807 with Albumin (Bos taurus); -0.0443 in test [12]; -0.0004 in test [13]. For the same molecule, the composite z-score is 0.259 in test [14]; 1.57 in test [15]; 0.448 in [16]; 1.29 in the test on Sam68 (KHDRBS1); -0.064 in [17]; 1.07 in [18]. The molecule also displayed a z-score in test [2] of -4.38. Moreover, the composite Z-score in test [11] was -1.02 (inactive).
